{"source": "PubChem BioAssay (NCI)", "note": "About 83,000 compounds went through this panel and 20% of them were active in at least one assay; those are over-represented in the sample as a whole.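 Note: values are percent growth. 100 is the growth of untreated cells, values between 100 and 0 indicate rising inhibition; between -100 and 0 indicates cell death.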 Values without a mark were called inactive. Activity calls are given as the source filed them. How the source made its calls: active means growth percent below 10; inactive means the rest.", "data": [{"system": "MDA-MB-468 breast", "assay": "NCI-60 one-dose screen, 48 h (100 = growth as untreated, 0 = no growth, -100 = all killed)", "settings": "10 µM unless noted", "values": [{"smiles": "CC(=O)Cc1nsc(NC(=O)c2ccoc2COc2ccccc2)n1", "growth": "124%"}, {"smiles": "O=[N+]([O-])c1cc(/C=N/Nc2nc(N/N=C/c3ccc(Cl)c([N+](=O)[O-])c3)nc(N3CCCCC3)n2)ccc1Cl", "growth": "68.8%"}, {"smiles": "CC(C)[N+](C)(C)CC(O)COc1cccc2ccccc12", "note": "(configuration not stated)", "growth": "104%"}, {"smiles": "COC(=O)C1=C(C(=O)ON)[C@@H]2C=C[C@@]1([C@@H](Cc1ccccc1)Nc1ccccc1)O2", "growth": "-38.8% (active)"}, {"smiles": "O=C(Nc1c2ccccc2nc2ccccc12)c1ccccc1CN1C(=O)c2ccccc2C1=O", "growth": "0.8% (active)"}, {"smiles": "CC[N+](CC)=c1ccc2nc3c(cc(NCc4ccccc4)c4ccccc43)oc-2c1", "growth": "-88.7% (active)"}, {"smiles": "Cn1ccnc1C(=O)/C=C/c1ccc(CNC(=O)c2ccc(Cl)cc2)cc1", "growth": "-14.5% (active)"}, {"smiles": "O=C([C@@H](COCc1ccccc1)N1C(=O)[C@@H](N2C(=O)OC[C@@H]2c2ccccc2)[C@H]1/C=C/c1ccccc1)N1CCC(CCN2CCCCC2)CC1", "growth": "64.8%"}, {"smiles": "COc1cccc(-c2cc(-c3cccc(NS(C)(=O)=O)c3)nc(N)c2C#N)c1O", "growth": "2.89% (active)"}, {"smiles": "Cc1ccc(C)c(-n2c(-c3ccc(Br)cc3)csc2=NC(=O)c2ccccc2F)c1", "growth": "55.4%"}, {"smiles": "CC(C)c1ccc(/C=N/Nc2nc3ccccc3s2)cc1", "growth": "110%"}, {"smiles": "Cc1ccc(C(=O)c2ccc(CC(=O)N=Nc3c(O)[nH]c4ccc(OC(F)(F)F)cc34)n2C)cc1", "growth": "108%"}, {"smiles": "CC(=O)OCC1OC(n2cnc3c(=S)nc(N)[nH]c32)C(OC(C)=O)C1OC(C)=O", "note": "(configuration not stated)", "growth": "68.5%"}, {"smiles": "Nc1c(C(=O)c2ccc(Br)cc2)oc2nc(-c3cnccn3)cc(-c3cccs3)c12", "growth": "99.4%"}, {"smiles": "COc1cnc2c(c1)C(=O)c1c-2n(CCCN2CCNCC2)c(=O)c2cc([N+](=O)[O-])ccc12", "growth": "-74.8% (active)"}, {"smiles": "CCOc1cc(CNc2ccc(N3CCOCC3)c(C(=O)O)c2)ccc1OC", "growth": "94.7%"}, {"smiles": "COc1cc(/C=N/NC(=O)c2cn(C3CC3)c3c(OC)c(N4CC5CCCNC5C4)c(F)cc3c2=O)ccc1O", "note": "(configuration not stated)", "growth": "54.8%"}, {"smiles": "C=C1C(=O)O[C@H]2[C@H]1CC/C(COC(=O)c1ccc(Br)cc1)=C\\CC[C@@]1(C)O[C@@H]21", "growth": "-23.1% (active)"}, {"smiles": "COc1ccc(C2=CC(c3ccc(OC)cc3Br)N3C=CSC3=N2)cc1", "note": "(configuration not stated)", "growth": "17.4%"}, {"smiles": "O=C(Oc1ccccc1)C(Br)C(Br)c1ccccc1", "note": "(configuration not stated)", "growth": "56.7%"}, {"smiles": "Cc1cc(C)c([O-])c(CN(C)CCN(C)Cc2cc(C)cc(C)c2[O-])c1.O=C([O-])c1cccc(C(=O)[O-])n1.[Ti+4]", "growth": "-8.96% (active)"}, {"smiles": "CCN1C(=O)N(CC)C2C1NN=c1s/c(=C\\c3cccs3)c(=O)n12", "note": "(configuration not stated)", "growth": "15.3%"}, {"smiles": "CC(C)CC(NC(=O)C(CCCN=C(N)N)NC(=O)OCc1ccccc1)C(=O)NC(CNC(=O)/C=C/c1ccccc1)C(C)C", "note": "(configuration not stated)", "growth": "94.4%"}, {"smiles": "COc1ccccc1CNc1c2ccccc2nc2ccccc12", "growth": "28.3%"}, {"smiles": "NC(CSC(c1ccccc1)(c1ccccc1)c1ccccc1)C(=O)O", "note": "(configuration not stated)", "growth": "32.7%"}, {"smiles": "CCCC1CCC(=C2C(=O)CCC2=O)O1", "note": "(configuration not stated)", "growth": "88.7%"}, {"smiles": "N#Cc1ccc(N2Cc3cc(Cl)ccc3OC3=C2C(=O)N(Cc2ccccc2)C3=O)cc1", "growth": "-64.2% (active)"}]}]}
